Measured values from PubChem BioAssay.

Test: viability profiling in RPMI8226 myeloma cells – cell-based, resazurin fluorescence, basal, 24 h, PK04 Diversity Set, profiling panel (AID 1180);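 note: RPMI8826 multiple myeloma cell line at 5000 cells per well; test concentration not given here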
Conditions: higher = more signal

| SMILES | z-score |
| --- | --- |
| C=C(COC)/C(=C/C[C@H](OC(C)=O)c1ccccc1OCCO)c1cc(C(=O)OC)ccc1OC | -0.776 |
| C=C(CCCC)/C(=C/C[C@H](OC(=O)c1ccncc1)c1cccc(OCCO)c1)c1cnc2ccccc2c1 | -0.82 |
| C=C(COC)C(=O)CC[C@@H](OC(C)=O)c1ccccc1OCCO | -1.09 |
| COc1ccc(C(O)C2C=CC3C(=O)N(c4ccccc4)C(=O)C3N2Nc2ccc(C#N)cc2)cc1OCc1ccccc1 (configuration not stated) | -0.756 |
| CCOC(=O)C1=CC[C@@H](c2ccc(OC)cc2)N(S(=O)(=O)c2ccc(C)cc2)[C@H]1c1ccc(C)cc1 | -0.652 |
| C=C(CCCC)/C(=C/C[C@H](OC(C)=O)c1cccc(OCCO)c1)c1cnc2ccccc2c1 | 0.814 |
| CC(=O)OCC1C2CC[C@H]3C(OCc4ccc(F)cc4C(F)(F)F)OC[C@]4(C)[C@H]3C2=C(CN4C(=O)OC(C)(C)C)[C@H](C)C1COC(C)=O (some centres not stated) | -1.18 |
| CC(C)(C)OC(=O)CC[C@]1(C(=O)NCC(O)CO)N=C(c2ccc(OCCCO)cc2)O[C@H]1c1ccccc1N=[N+]=[N-] (some centres not stated) | -0.288 |
| COC(=O)[C@@]1(Cc2ccc(F)cc2)[C@H]2c3cc(C(=O)N(C)C)n(CCc4ccc(O)c(O)c4)c3C[C@H]2CN1C(=O)c1ccccc1 | -0.834 |
| CC[C@@H]1C=C(C(=O)O)[C@H](c2ccc(OC)cc2)N1S(=O)(=O)c1ccc(C)cc1 | -1.16 |
| COC(=O)[C@@]1(Cc2ccccc2)N=C(c2ccc(OCCCO)cc2)O[C@H]1c1ccccc1CN=[N+]=[N-] | -6.42 |
| COc1ccc(C(=O)Nc2cccc(CN3C(=O)[C@@]4(O[C@@H](CC(=O)N5CCC[C@H]5CO)[C@H]([Si](C)(C)c5ccc(OC)cc5)[C@H]4C)c4ccccc43)c2)cc1 | -1.25 |
